Sa ugtP lethal: kills S. aureus RN4220 lacking UgtP. actives 0.54% (n = 330,000). growth inhibition, % (test concentration not listed). S. aureus RN4220 ugtP deletion, OD600 growth, 16 h. AID 1259309; in the data active = growth inhibition above about 68%;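 note: plate controls were untreated wells for no effect and antibiotic for full effect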
RN4220 kill: S. aureus RN4220 growth inhibition; inhibition, % (concentration not given with the values); OD600, 16 h; actives 0.33% (n = 330,000); in the data active = inhibition above about 85%;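 note: plate controls were untreated cells for no effect and reference antibiotic for full effect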
SSB-PriA inh: inhibitors of Klebsiella pneumoniae PriA binding to SSB C-terminal tail; AlphaScreen SSBct-PriA binding, biotinylated peptide; inhibition, % at 33 µM; actives 0.6% (n = 430,000); in the data active = inhibition mostly above about 37%, no sharp cut-off; inactive = mostly below about 20%;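 note: plate controls were negative control peptide for no effect and reference peptide for full effect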
Mtb hypoxia rep: Mtb hypoxia fluorescent reporter inhibition; M. tuberculosis hypoxia-regulated fluorescent reporter, fluorescence; fluorescence inhibition, % (test concentration not listed); actives 0.1% (n = 300,000); AID 1159583; in the data active = fluorescence inhibition mostly above about 23%, no sharp cut-off; inactive = mostly below about 17%
Active calls of the source: *; · = not tested or not shown; ! = not confirmed by another sample. Shown are actives, neighbours in structure and some others; about 1.1% of the full set was active somewhere.

SMILES	Sa ugtP lethal	RN4220 kill	SSB-PriA inh	Mtb hypoxia rep
Cc1ccc(NC(=O)C(C)Oc2cccc(Br)c2)c([N+](=O)[O-])c1 (configuration not stated)	·	·	49*	·
O=C1NC(=S)NC1=Cc1ccc(Cl)cc1Cl	12	9	5	23
Nc1[nH]n(-c2ccccc2)c(=O)c1N=Nc1ccccc1	-8	6	75*	-13
Cc1cc(Cl)ccc1Nc1nc(NCCc2ccccc2)nc2nccnc12	·	·	-38	·
CCOc1ccc(C(=O)NC2C(=O)N3C(C(=O)O)=C(COC(C)=O)CSC23)cc1OCC (configuration not stated)	24	41	-8	-1
COc1n[nH]c(C(=O)Nc2cc(Cl)ccc2Cl)c1[N+](=O)[O-]	88*	90*	5	7
O=C(Nc1nc(-c2ccccn2)cs1)c1ccccc1Br	·	·	91*	·
Cc1ccc(C(=O)OCC(=O)N2CCC(C)CC2)cc1S(=O)(=O)N1CCCCC1	1	3	-15	4
CC(=O)N1CCc2c(sc(NC(=O)c3ccc([N+](=O)[O-])s3)c2C#N)C1	·	·	23	·
NC(=O)CC1SC(=O)N=C1N (configuration not stated)	·	·	-1	·
CCn1nc(C)cc1C(=O)Sc1ccc(Cl)cc1Cl	96*	24	1	-5
CN(C(=O)c1ccncc1)c1nnc(-c2ccccn2)s1	3	1	14	·
CCOC(=O)c1[nH]c2ccccc2c1NC(=O)c1ccc2c(c1)OCO2	9	12	97*	2
Cc1nc2ccccc2c(=O)n1NC(=O)COc1ccccc1	0	2	1	9
COc1cc(/C=C/c2nc3ccccc3c(=O)n2-c2ccccc2O)ccc1O	99*	93*	18	·
O=C(c1cnn2c(C(F)(F)F)cc(-c3ccccc3)nc12)N1CCCCC1c1cccnc1 (configuration not stated)	-1	-2	2	-11
O=c1[nH]c(-c2ccccn2)cc2ccccc12	2	6	-13	6
Cc1nc(SCC(=O)Nc2ccc(Cl)cc2[N+](=O)[O-])nc(C)c1C	0	5	39*	4
CCOC(=O)C1CCN(c2c([N+](=O)[O-])c(C(Cl)Cl)nn2-c2ccccc2)CC1	3	-2	14	10
Cc1nnsc1C(=O)NCCCn1ccnc1-c1ccccc1	·	·	1	·
CN1C(=O)Cc2cc(NC(=O)c3ccc(-c4ccsc4)cc3)ccc21	·	·	58*	·
CNC(=O)NC(=O)CSc1cccc2cccnc12	·	·	58	·
COc1ccc(-c2nc(C#N)c(N3CCCCC3)o2)cc1OC	·	·	59*	·
COc1ccc(CNC(=O)N2CC[C@H](S(=O)(=O)c3ccc(Cl)cc3)C2)cc1	·	·	8	·
O=C(Cn1ncn2nc(-c3ccc(Cl)cc3)cc2c1=O)Nc1ccccc1F	·	·	-8	·
SMILES	Sa ugtP lethal	RN4220 kill	SSB-PriA inh	Mtb hypoxia rep
COc1ccccc1C(=O)NC(=S)Nc1cccc2cc(O)ccc12	-18	-4	42*	-6
O=C(NCc1cccs1)NC1CC(=O)N(c2ccc(Cl)cc2)C1 (configuration not stated)	·	·	-7	·
CC(=NNC(=S)N1CCCCC1)c1cccc(C)n1	·	·	-7	·
COc1ccc(SCCC(=O)Nc2ccccc2-c2nc3ccccc3[nH]2)cc1	·	·	-7	·
Cc1ccccc1NC(=O)COC(=O)c1cc(S(=O)(=O)N2CCOCC2)ccc1C	-1	3	3	32*
O=S(=O)(NCCc1cn2ccccc2n1)c1ccc(Oc2ccccc2)cc1	·	·	0	·
CCCc1nnsc1C(=O)Nc1cnoc1	·	·	-16	·
CCn1nc(C)cc1-c1nnc(SCC(=O)Nc2ccccc2)n1CCCOC	-1	-1	5	2
Cc1cc(C(=O)Nc2nc(-c3ccccn3)cs2)c(C)s1	·	·	62	·
CC(NC(=O)CNC(=O)c1cccc(Cl)c1)c1ccccc1 (configuration not stated)	8	-2	66*	14
N#Cc1c(N2CCCC(O)C2)nc(N)c2c(N)nc3c(c12)CC(=O)N3C12CC3CC(CC(C3)C1)C2 (configuration not stated)	-18	2	63*	9
O=C(CCn1c2c(c3ccccc31)CCCC2)N=Nc1c(O)n(Cc2ccccc2)c2ccccc12	·	·	-3	·
O=C(NCCn1ccnc1-c1ncccn1)Nc1cccs1	·	·	124*	·
Nc1nccc(-c2ccccn2)n1	·	·	47	·
CC(=O)c1ccc(N2CCN(C(=O)c3sc(NC(=O)Nc4ccc(C)cc4)nc3C)CC2)cc1	·	·	22	·
COc1cc(C=NNS(=O)(=O)c2ccc(C)c([N+](=O)[O-])c2)ccc1O	2	9	-5	7
c1cnc2c(c1)ccc1cccnc12	-5	2	102*	·
CN(C)S(=O)(=O)c1ccc(C(=O)NCCNS(=O)(=O)c2cn(C)cn2)cc1	·	·	-10	·
